Assay results taken from PubChem BioAssay (EPA / NIEHS).
Inconclusive results are not listed. Active and inactive are the calls of the source. The calls were made as follows, unless noted: active = hit-call score of the fitted dose curve at least 0.9, where 1 is the maximum; inactive = score below 0.9.

Experiments:
[1] = APR_HepG2_CellCycleArrest_1hr: Apredica 1-hour HepG2 Assay for Cell Cycle Arrest (AID 2282666); conditions: high-content imaging, actives raise or lower the signal
Outline: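 HepG2 cells exposed for 1 h to 0.39–200 uM compound (0.5% DMSO). Fixed, Hoechst-stained nuclei imaged by ArrayScan; DNA content quantified by Cell Cycle analysis; bidirectional fit against DMSO.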

[2] = ACEA_ER_80hr: ACEA Biosciences xCELLigence Real-Time Cell Analysis on Estrogen Receptor Agonism for Proliferation (AID 2282667; active = hit-call score of the fitted dose curve at least 0.9, where 1 is the maximum); conditions: T47D proliferation, impedance (xCELLigence), 80 h
Outline: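 T-47D cells monitored by electrical impedance (xCELLigence) with compound present throughout; 80 h timepoint, positive-direction fitting versus DMSO. Eight-point 1:4 dilutions from 100 uM final, duplicate plates.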

[3] = APR_HepG2_CellLoss_1hr: Apredica 1-hour HepG2 Assay for Cell Loss (AID 2282668); conditions: high-content imaging;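 also: curves fitted both ways against DMSO so gain or loss of cells counts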
Outline: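 HepG2 cells were treated for 1 h with compound at 0.39–200 uM, in duplicate, in 0.5% DMSO. After formaldehyde fixation, Hoechst 33342-stained nuclei were imaged on an ArrayScan to count cells. Data were fitted bidirectionally versus DMSO.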

[4] = APR_HepG2_MicrotubuleCSK_1hr: Apredica 1-hour HepG2 Assay for Microtubule CSK Stabilty (AID 2282669); conditions: HepG2 microtubule cytoskeleton imaging, actives raise or lower the signal
Outline: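 HepG2 cells exposed 1 h to 0.39–200 uM compound (0.5% DMSO, duplicates), then formaldehyde-fixed, permeabilized and immunostained for alpha-tubulin with Hoechst nuclei. Imaged by ArrayScan high-content analysis; bidirectional fit versus DMSO.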

[5] = APR_HepG2_p53Act_1hr: Apredica 1-hour HepG2 Assay for p53 Activation (AID 2282671); conditions: high-content imaging, actives raise or lower the signal
Outline: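 HepG2 cells treated 1 h with compound at 0.39–200 uM (10 concentrations, duplicate) in 0.5% DMSO. Formaldehyde-fixed, permeabilised cells immunostained for p53 with Hoechst 33342; high-content imaging, bidirectional fit versus DMSO.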

[6] = APR_HepG2_MitoticArrest_1hr: Apredica 1-hour HepG2 Assay for Mitotic Arrest (AID 2282672); conditions: high-content imaging, actives raise or lower the signal
Outline: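 HepG2 cells exposed 1 hr to compounds at 0.39–200 uM (0.5% v/v DMSO final), then fixed in 3.7% formaldehyde and immunostained for phospho-histone H3 with Hoechst 33342. Mitotic arrest scored by automated fluorescence imaging, fitted bidirectionally versus DMSO.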

[7] = APR_HepG2_P-H2AX_1hr: Apredica 1-hour HepG2 Assay for H2AX Phosphorylation (AID 2282673); conditions: high-content imaging, actives raise or lower the signal
Outline: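 HepG2 dosed 1 hr at 0.39-200 uM (0.5% DMSO final), duplicate. Fixed in 3.7% formaldehyde, Triton permeabilized, immunostained for phospho-histone H2A.x (1:200) with Hoechst 33342; ArrayScan 20x imaging, bidirectional fit vs DMSO.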

[8] = APR_HepG2_MitoMass_1hr: Apredica 1-hour HepG2 Assay for Mitochondrial Mass (AID 2282674); conditions: high-content imaging, actives raise or lower the signal
Outline: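 HepG2 cells dosed 1 hr with 0.39-200 uM compound (0.5% DMSO), duplicate wells. Mitochondria stained with 250 nM MitoTracker Red CMXRos for 30 min before formaldehyde fixation, imaged at 20x by ArrayScan; bidirectional fit versus DMSO.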

[9] = APR_HepG2_MitoMembPot_1hr: Apredica 1-hour HepG2 Assay for Mitochondrial Membrane Potential (AID 2282675); conditions: imaging, actives raise or lower the signal
Outline: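 HepG2 cells dosed 1 hour with 0.39–200 uM compound in duplicate, 0.5% DMSO final. MitoTracker Red CMXRos (250 nM, 30 min) loaded before formaldehyde fixation; fluorescence quantified by high-content imaging, bidirectional fitting versus DMSO.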

[10] = APR_HepG2_NuclearSize_1hr: Apredica 1-hour HepG2 Assay for Nuclear Size (AID 2282670); conditions: high-content imaging, actives raise or lower the signal
Outline: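 HepG2 cells dosed 1 hr with 0.39–200 uM compound (0.5% DMSO), formaldehyde-fixed, Hoechst 33342-stained and imaged at 20x; nuclear diameter from nuclear stain, fitted bidirectionally against DMSO.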

SMILES | outcome [1] | AC50 [2] | outcome [3] | outcome [4] | outcome [5] | outcome [6] | outcome [7] | outcome [8] | outcome [9] | outcome [2] | outcome [10] | AC50 [9]
CC(C)(C)C(=O)C(Oc1ccc(Cl)cc1)n1cncn1 (stereo not given) | inactive | 22.5 µM (active) | inactive | inactive | inactive | inactive | inactive | inactive | inactive | – | – | –
COc1cc(Cl)c(OC)cc1Cl | inactive | – | inactive | inactive | inactive | – | inactive | inactive | inactive | inactive | inactive | –
Cc1c(COC(=O)[C@@H]2[C@H](/C=C(\Cl)C(F)(F)F)C2(C)C)cccc1-c1ccccc1 | inactive | – | inactive | inactive | inactive | – | inactive | inactive | inactive | inactive | – | –
CCOc1nc(F)cc2nc(S(=O)(=O)Nc3c(Cl)cccc3Cl)nn12 | – | – | inactive | inactive | – | – | inactive | inactive | inactive | inactive | – | –
Nc1c(Cl)c(Cl)nc(C(=O)O)c1Cl | – | – | inactive | inactive | – | – | – | inactive | inactive | inactive | – | –
COP(=S)(OC)SCn1nnc2ccccc2c1=O | – | – | inactive | inactive | – | inactive | inactive | inactive | inactive | inactive | – | –
Nc1cnn(-c2ccccc2)c(=O)c1Cl | – | – | inactive | inactive | – | inactive | inactive | inactive | inactive | inactive | inactive | –
Cn1c(-c2ccccc2)cc(-c2ccccc2)[n+]1C | – | 2.11 µM (active) | inactive | inactive | – | inactive | – | inactive | inactive | – | inactive | –
COc1cc(OC)nc(NC(=O)NS(=O)(=O)c2ncccc2OCC(F)(F)F)n1 | – | – | inactive | inactive | – | inactive | inactive | inactive | inactive | inactive | – | –
CC1(C)CCC(=Cc2ccc(Cl)cc2)C1(O)Cn1cncn1 (stereo not given) | – | – | inactive | inactive | inactive | – | inactive | inactive | inactive | inactive | inactive | –
CC(C)N1C(=O)N(c2ccccc2)CSC1=NC(C)(C)C | – | – | inactive | inactive | inactive | inactive | – | inactive | – | inactive | – | 114 µM (active)
CNC(=O)Oc1cccc2ccccc12 | – | – | inactive | inactive | – | inactive | – | inactive | inactive | inactive | – | –
CC1(C)C(C=C(Cl)Cl)C1C(=O)OC(C#N)c1cccc(Oc2ccccc2)c1 (stereo not given) | – | – | inactive | inactive | – | – | inactive | inactive | inactive | inactive | inactive | –
COCC(=O)N(c1c(C)cccc1C)C(C)C(=O)OC (stereo not given) | – | – | inactive | inactive | – | – | – | inactive | inactive | inactive | – | –
Cc1nc(N(C)C)nc(OC(=O)N(C)C)c1C | – | – | inactive | inactive | – | inactive | – | inactive | inactive | inactive | inactive | –
C=CCOC(=O)C(C)(C)OC(=O)c1cc(-n2c(=O)cc(C(F)(F)F)n(C)c2=O)ccc1Cl | – | – | inactive | inactive | – | – | – | inactive | inactive | inactive | – | –
Cc1ccc(N=CN(C)C=Nc2ccc(C)cc2C)c(C)c1 | – | – | inactive | inactive | – | inactive | – | inactive | – | inactive | – | 108 µM (active)
CC1(C)C(C(=O)OC(C#N)c2cccc(Oc3ccccc3)c2)C1(C)C (stereo not given) | – | – | inactive | inactive | inactive | – | – | inactive | inactive | inactive | – | –
CCSC(=O)N1CCCCCC1 | – | – | inactive | inactive | inactive | – | – | inactive | inactive | inactive | inactive | –
COP(=O)(OC)O/C(C)=C/C(=O)N(C)C | – | – | inactive | inactive | inactive | – | – | inactive | inactive | inactive | – | –

SMILES | outcome [1] | AC50 [2] | outcome [3] | outcome [4] | outcome [5] | outcome [6] | outcome [7] | outcome [8] | outcome [9] | outcome [2] | outcome [10] | AC50 [9]
CCCCOCN(C(=O)CCl)c1c(CC)cccc1CC | – | – | inactive | inactive | – | – | – | inactive | inactive | inactive | – | –
CC(C)NC(=O)N1CC(=O)N(c2cc(Cl)cc(Cl)c2)C1=O | – | – | inactive | inactive | inactive | inactive | – | inactive | inactive | inactive | – | –
CCNP(=S)(OC)O/C(C)=C/C(=O)OC(C)C (stereo not given) | – | – | inactive | inactive | – | inactive | – | inactive | inactive | inactive | – | –
CC(C)Nc1nc(Cl)nc(NC(C)C)n1 | – | – | inactive | inactive | – | – | – | inactive | inactive | inactive | inactive | –
CCOP(=O)(OCC)Oc1nc(Cl)c(Cl)cc1Cl | – | – | inactive | inactive | – | inactive | – | inactive | inactive | inactive | – | –
Clc1nc(Cl)nc(Nc2ccccc2Cl)n1 | – | – | inactive | inactive | inactive | inactive | – | inactive | inactive | inactive | – | –
O=C1C2CC=CCC2C(=O)N1SC(Cl)(Cl)Cl (stereo not given) | – | – | inactive | inactive | – | – | – | inactive | inactive | inactive | – | –
COC(=O)N(C(=O)N1CO[C@@]2(C(=O)OC)Cc3cc(Cl)ccc3C2=N1)c1ccc(OC(F)(F)F)cc1 | – | – | inactive | inactive | inactive | – | inactive | inactive | inactive | inactive | – | –
O=C(O)c1c(Cl)ccc2cc(Cl)cnc12 | – | – | inactive | inactive | – | – | inactive | inactive | inactive | inactive | – | –
COc1ccc(-c2ccccc2)cc1NNC(=O)OC(C)C | – | – | inactive | inactive | inactive | inactive | – | inactive | inactive | inactive | – | –
COC(=O)NC(=S)Nc1ccccc1NC(=S)NC(=O)OC | – | – | inactive | inactive | inactive | – | – | inactive | inactive | inactive | inactive | –
O=C(Nc1ccccc1-c1ccc(Cl)cc1)c1cccnc1Cl | – | – | inactive | inactive | – | – | inactive | inactive | inactive | inactive | – | –
COC(=O)c1c(C(F)F)nc(C(F)(F)F)c(C2=NCCS2)c1CC(C)C | – | – | inactive | inactive | – | inactive | inactive | inactive | inactive | inactive | inactive | –
COCc1cnc(C2=NC(C)(C(C)C)C(=O)N2)c(C(=O)O)c1 (stereo not given) | – | – | inactive | inactive | – | – | – | inactive | inactive | inactive | – | –
CCOC(=O)C(C)OC(=O)c1cc(Oc2ccc(C(F)(F)F)cc2Cl)ccc1[N+](=O)[O-] (stereo not given) | – | – | inactive | inactive | – | inactive | inactive | inactive | inactive | inactive | – | –
CC(C)=CC1C(C(=O)OCc2coc(Cc3ccccc3)c2)C1(C)C (stereo not given) | – | – | inactive | inactive | – | – | – | inactive | – | inactive | – | 98.4 µM (active)
O=P(O)(O)CCCl | – | – | inactive | inactive | – | inactive | inactive | inactive | inactive | inactive | – | –
C=C(C)CN(CC)c1c([N+](=O)[O-])cc(C(F)(F)F)cc1[N+](=O)[O-] | – | – | inactive | inactive | – | – | inactive | inactive | inactive | inactive | inactive | –
CN=C=S | – | – | inactive | inactive | – | – | – | inactive | inactive | inactive | – | –
